Screening results from PubChem BioAssay.
Jurkat NFkB inh = inhibitors of the PMA/ionomycin-induced NF-kB reporter in Jurkat cells; PMA/ionomycin-induced NF-kB luciferase reporter, luminescence; inhibition, % at 4 µM; 0.53% of 330,000 active; AID 435003; in the data active = inhibition above about 50%
Calb FLC = C. albicans growth modulation with fluconazole | 0.57% of 300,000 active | C. albicans CaCi-2 (fluconazole-resistant clinical isolate) + fluconazole, Alamar Blue growth, 48 h | AID 1979 | growth inhibition, % (no concentration beside the values);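 active = growth inhibition above about 58% in most replicates, limit read from the data, passing the limit was not always enough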;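 also: all wells also contain fluconazole at 8 µg/ml as a sub-toxic cotreatment; 0% = median of DMSO wells and 100% = median of geldanamycin control wells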
Shn3 3UTR inh = reduces Shn3 3'UTR luciferase signal in osteoblasts; inhibition, % at 12.5 µM; AID 588674; 0.52% of 360,000 active; Clone20 osteoblast Shn3 3'UTR firefly luciferase, 24 h;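 active = mean inhibition of at least 75% with every replicate also reaching 75%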;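 also: 0% = median of neutral control wells and 100% = pilot-screen positive control compound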
Beta cell apopt = blocks beta cell apoptosis; INS-1E cytokine-induced death, ATP luminescence, 48 h; percent of positive-control rescue, neutral wells zero; protection from apoptosis, % (no concentration beside the values); 0.8% of 300,000 active; AID 435005;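 active = Every replicate reaches about 75%, or at least half do and their mean reaches it too, limit read from the data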;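 also: 0% = cytokine-treated negative control wells and 100% = positive control rescue; higher means more ATP so stronger rescue from cytokine killing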
697 NFkB inh = inhibitors of the PMA/ionomycin-induced NF-kB reporter in 697 B cells; 697 B-cell NF-kB luciferase reporter, 16 h; inhibition, % at 4 µM; 0.33% of 330,000 active; AID 435022; in the data active = inhibition above about 35%
697 NFkB conf = inhibitors of the PMA/ionomycin-induced NF-kB reporter in 697 B cells, retest. shares compounds with 697 NFkB inh. 697 B-cell NF-kB luciferase, 16 h. inhibition, % at 4 µM. 35% of 2,000 active. AID 449746; in the data active = inhibition mostly above about 28%, no sharp cut-off; inactive = mostly below about 22%
Active calls of the source: *; i = inactive; ? = inconclusive; / = no result shown. Rows were chosen to be rich in hits. Some 2% of all compounds tested hit in one or more screens of this group.

SMILES | Jurkat NFkB inh | Calb FLC | Shn3 3UTR inh | Beta cell apopt | 697 NFkB inh | 697 NFkB conf
COc1ccc(-c2nc(CSCC(=O)NCc3ccco3)c(C)o2)cc1 | 29.4 | -5.6 | 17.8 | 1.7 | 37.8* | 43.2*
CCOC(=O)C1CCN(c2ncnc3c2cnn3-c2ccc(Cl)cc2)CC1 | 24.2 | -8.2 | 35.0 | -2.3 | 60.9* | 66.8*
COc1cc(/C=N/NC(=O)C2CC(=O)N(c3ccc(C)cc3)C2)cc(OC)c1OC (stereo unspecified) | 11.9 | 6.6 | -2.6 | -1.3 | 35.0 | 21.2
COc1cc(-c2ccc(NC(=O)NC3CC3)c(OC)c2)ccc1NC(=O)NC1CC1 | -32.0 | / | / | 10.4 | -299.1 | -5.4
Cn1c(=NC(=O)CCl)sc2ccccc21 | 46.0 | 4.3 | -16.5 | -5.7 | 88.3* | 79.0*
Cc1ccc(C)c(-n2nnnc2Sc2nnnn2-c2ccccc2)c1 | 43.1 | 7.3 | 1.7 | / | 35.0* | 33.2*
CC(C)CC(N)c1csc(NC(=O)Nc2ccccc2Cc2ccccc2)n1 (stereo unspecified) | / | / | 31.0 | / | / | /
COc1ccc(OC)c(C2CC(=O)Nc3cc(OC)c(OC)c(OC)c32)c1 (stereo unspecified) | -5.1 | -3.5 | -31.8 | -10.4 | 35.2* | 43.0*
CC(=O)Nc1ccc(C2NC(=O)CCC2[N+](=O)[O-])cc1 (stereo unspecified) | -9.9 | -1.1 | 1.9 | 4.4 | 8.8 | /
COc1ccc(O)c(C(=O)CC(=O)c2ccc(F)cc2)c1 | -132.8 | 1.3 | 11.8 | -3.9 | -295.6 | -302.9
COCCNC(=O)c1cc(-c2ccc(-c3ccccc3)cc2)nc2ccccc12 | -83.3 | 27.6 | 20.8 | 0.0 | i | i
O=C(c1cc(-c2ccc(Cl)cc2Cl)on1)N1CCOCC1 | -122.8 | 41.7 | 12.2 | -3.3 | -293.4 | -186.1
CCC(C)NC(=O)CSc1nnc(-c2ccc(Cl)cc2)n1N (stereo unspecified) | 0.7 | -17.9 | 22.3 | -5.7 | -5.0 | /
COc1cc2c(cc1C1NC(=S)NC(C)=C1C(N)=O)CCCC2 (stereo unspecified) | -22.0 | -19.9 | -31.6 | -2.0 | 42.6* | 0.9
CC1CCN(C(=O)c2cc3nc(-c4ccccc4)cc(-c4ccccc4)n3n2)CC1 | 15.1 | 8.6 | 20.0 | 26.3 | 35.1* | 14.9
CSc1ccccc1-c1nnc(-c2ccc(C)cc2)o1 | -101.7 | -2.3 | -89.2 | 6.4 | -101.6 | /
O=C(c1cc(-c2ccc(Cl)cc2)on1)N1CCOCC1 | -125.0 | ? | -18.1 | -1.2 | -119.7 | /
